Laboratory results taken from PubChem BioAssay AID1159580 (chemical genetic matrix, 2015).
Values joined by “and” are separate entries in the source; they are usually repeats but may differ in a detail not shown here. Equal values may be shown once. Hit rate of the full screen: of about 5,500 compounds, about 2,000 (36%) were called active. About 18% were inconclusive and are not listed. No stated cut-off is given here; in the data, active means normalized growth mostly below about 0.91 (no sharp cut-off); inconclusive means no clear call, values can overlap the other calls; inactive means mostly above about 0.92. Some of the results follow.

Experiment: chemical genetic growth profiling, strain panel (AID 1159580);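 further: tested at 20 µM; growth read once vehicle control cultures reached saturation at 30 °C; 1 = growth at the plate median or of vehicle wells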
Conditions: S. cerevisiae deletion strains, growth OD

Measured: normalized growth

Cc1[nH]c2ccccc2c1CN(C)C
inactive: locus YAL021C, strain ccr4, stronger effect = lower value 1.01 | locus YAL026C, strain drs2, stronger effect = lower value 1.03 | locus YAL030W, strain snc1, stronger effect = lower value 1.02 | locus YBL061C, strain skt5, stronger effect = lower value 1.02 | locus YBR009C, strain hhf1, stronger effect = lower value 1.02 | locus YBR021W, strain FUR4, stronger effect = lower value 0.951 | locus YBR023C, strain chs3, stronger effect = lower value 1.02 | locus YBR171W, strain sec66, stronger effect = lower value 1.02 | locus YBR229C, strain ROT2, stronger effect = lower value 0.998 | locus YBR231C, strain swc5, stronger effect = lower value 1.02 | locus YBR279W, strain paf1, stronger effect = lower value 1.01 | locus YCL011C, strain gbp2, stronger effect = lower value 1.02 | locus YCL016C, strain dcc1, stronger effect = lower value 1.01 | locus YCL029C, strain bik1, stronger effect = lower value 0.986 | locus YCL069W, strain vba3, stronger effect = lower value 1.01 | locus YCR088W, strain abp1, stronger effect = lower value 1.02 | locus YDL005C, strain med2, stronger effect = lower value 1.03 | locus YDL035C, strain GPR1, stronger effect = lower value 1.01 | locus YDL040C, strain nat1, stronger effect = lower value 1.02 | locus YDL074C, strain BRE1, stronger effect = lower value 1 | locus YDL101C, strain DUN1, stronger effect = lower value 1.01 | locus YDL134C, strain PPH21, stronger effect = lower value 1.02 | locus YDL185W, strain tfp1, stronger effect = lower value 1.01 | locus YDL192W, strain arf1, stronger effect = lower value 0.983 | locus YDR001C, strain nth1, stronger effect = lower value 1.01 | locus YDR069C, strain doa4, stronger effect = lower value 1.02 | locus YDR101C, strain arx1, stronger effect = lower value 0.968 | locus YDR137W, strain rgp1, stronger effect = lower value 1.03 | locus YDR150W, strain NUM1, stronger effect = lower value 1.01 | locus YDR159W, strain sac3, stronger effect = lower value 1.05 | locus YDR162C, strain NBP2, stronger effect = lower value 1.07 | locus YDR195W, strain ref2 1.03 | locus YDR297W, strain sur2, stronger effect = lower value 1.02 | locus YDR318W, strain mcm21, stronger effect = lower value 0.995 | locus YDR334W, strain swr1, stronger effect = lower value 1.01 | locus YDR335W, strain msn5, stronger effect = lower value 1.01 | locus YDR388W, stronger effect = lower value 0.993 | locus YDR392W, strain spt3, stronger effect = lower value 1.03 | locus YDR502C, strain sam2, stronger effect = lower value 0.987 | locus YEL003W, strain gim4, stronger effect = lower value 1.01 | locus YEL037C, strain rad23, stronger effect = lower value 1.01 | locus YEL061C, strain CIN8 (second series), stronger effect = lower value 1.03 | locus YEL061C, strain CIN8, stronger effect = lower value 1.02 | locus YER015W, strain faa2, stronger effect = lower value 1.01 | locus YER016W, strain bim1, stronger effect = lower value 1.01 | locus YER110C, stronger effect = lower value 0.984 | locus YER111C, strain swi4, stronger effect = lower value 1.03 | locus YER155C, strain BEM2, stronger effect = lower value 0.983 | locus YER167W, strain BCK2, stronger effect = lower value 1 | locus YFR010W, strain ubp6, stronger effect = lower value 1.01 | locus YGL078C, strain dbp3, stronger effect = lower value 1.01 | locus YGL086W, strain mad1, stronger effect = lower value 0.996 | locus YGL167C, strain pmr1, stronger effect = lower value 1.04 | locus YGL173C, strain kem1, stronger effect = lower value 1.03 | locus YGL227W, strain vid30, stronger effect = lower value 1.01 | locus YGL240W, strain doc1, stronger effect = lower value 1.01 | locus YGL248W, strain PDE1, stronger effect = lower value 1.03 | locus YGL253W, strain hxk2, stronger effect = lower value 1.02 | locus YGR135W, strain pre9, stronger effect = lower value 0.995 | locus YGR229C, strain SMI1, stronger effect = lower value 1.06 | locus YGR252W, strain gcn5, stronger effect = lower value 0.908 | locus YHR013C, strain ard1, stronger effect = lower value 1.03 | locus YHR027C, strain rpn1, stronger effect = lower value 1.03 | locus YHR030C, strain SLT2, stronger effect = lower value 1 and 0.988 | locus YHR079C, strain IRE1 (second series), stronger effect = lower value 0.995 | locus YHR079C, strain IRE1, stronger effect = lower value 0.982 | locus YHR094C, strain hxt1, stronger effect = lower value 0.989 | locus YHR129C, strain ARP1, stronger effect = lower value 1.01 | locus YHR142W, strain chs7, stronger effect = lower value 1.03 | locus YHR200W, strain rpn10, stronger effect = lower value 0.991 | locus YIL066C, strain RNR3, stronger effect = lower value 1.02 | locus YIL073C, strain SPO22, stronger effect = lower value 1.02 | locus YIL125W, strain kgd1, stronger effect = lower value 1.01 | locus YIR030C, strain dcg1, stronger effect = lower value 0.99 | locus YJL092W, strain hpr5, stronger effect = lower value 1.01 | locus YJL095W, strain BCK1 (second series), stronger effect = lower value 1.02 | locus YJL095W, strain BCK1, stronger effect = lower value 1.06 and 0.973 | locus YJL115W, strain asf1, stronger effect = lower value 1.02 | locus YJL129C, strain trk1, stronger effect = lower value 1.03 | locus YJL134W, strain LCB3, stronger effect = lower value 0.994 | locus YJL154C, strain vps35, stronger effect = lower value 1.02 | locus YJL164C, strain tpk1, stronger effect = lower value 1.01 | locus YJL166W, strain qcr8, stronger effect = lower value 1.02 | locus YJL168C, strain set2, stronger effect = lower value 0.993 | locus YJL187C, strain SWE1 (second series), stronger effect = lower value 1.01 | locus YJL187C, strain SWE1, stronger effect = lower value 1.02 | locus YJR043C, strain POL32, stronger effect = lower value 0.995 | locus YJR066W, strain TOR1, stronger effect = lower value 0.906
